# Screening data: PubChem, Broad Institute
# CDK5 inh = blocks human CDK5/p35 kinase activity | 330,000 compounds, 0.01% hits | inhibition, % at 10 µM | Recombinant CDK5/p35, ADP-Glo luminescence, 60 min;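 active means highest replicate inhibition of at least 50% and at least 75% of replicates reaching 50%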
# Target sequence (Q00535 whole entry, looked up): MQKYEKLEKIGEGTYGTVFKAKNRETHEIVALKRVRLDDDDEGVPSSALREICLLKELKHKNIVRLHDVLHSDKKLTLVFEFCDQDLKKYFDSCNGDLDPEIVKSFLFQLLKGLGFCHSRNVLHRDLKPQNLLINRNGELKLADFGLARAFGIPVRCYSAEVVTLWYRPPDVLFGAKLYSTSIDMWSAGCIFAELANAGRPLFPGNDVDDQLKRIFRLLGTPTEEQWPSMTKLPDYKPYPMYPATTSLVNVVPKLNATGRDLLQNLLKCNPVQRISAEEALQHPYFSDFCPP
# Target sequence (Q15078 whole entry, looked up): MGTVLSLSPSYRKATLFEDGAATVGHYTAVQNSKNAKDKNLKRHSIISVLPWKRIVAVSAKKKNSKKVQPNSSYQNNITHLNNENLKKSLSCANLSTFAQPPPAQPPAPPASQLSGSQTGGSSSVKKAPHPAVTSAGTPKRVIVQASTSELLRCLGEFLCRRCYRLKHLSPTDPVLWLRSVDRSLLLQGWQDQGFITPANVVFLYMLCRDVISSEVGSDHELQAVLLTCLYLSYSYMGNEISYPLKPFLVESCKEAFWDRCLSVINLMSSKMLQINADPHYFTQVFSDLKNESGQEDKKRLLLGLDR
# Casp6 inh = blocks human caspase-6 cleavage activity | P55212 | purified caspase-6, Z-VEID-R110 cleavage fluorescence | inhibition, % at 12.5 µM | 350,000 compounds, 0.53% hits;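 active means mean inhibition across replicates at least about 35%, with every replicate also reaching that limit, limit read from the data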
# Glyco luc inh = blocks N-linked glycosylation in D54 reporter cells; 360,000 compounds, 0.23% hits; D54 ERlucT glycosylation luciferase reporter, 24 h; percent of 100 nM tunicamycin response; AID 588692; reporter increase, % at 12.5 µM;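 active means mean luciferase reporter signal, scaled so untreated is 0 and the glycosylation-blocking control 100, at or above a set limit in every replicate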;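 further: luciferase carries N-glycosylation sites so blocking glycosylation raises the light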
# ALR inh = human ALR oxidase inhibition via reduced H2O2. P55789. purified ALR, DTT oxidation, H2O2 HRP-luminol luminescence. inhibition, % (concentration not given with the values). 290,000 compounds, 3.8% hits. AID 485317;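 active means mean replicate inhibition above about 79%, with every replicate also reaching it, limit read from the data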
# NSD2 HMT inh = NSD2 (human) methyltransferase inhibition | NSD2 peptide methylation, AlphaScreen, 120 min | inhibition, % at 12.5 µM | 310,000 compounds, 0.54% hits | AID 743445; in the data active means inhibition above about 50%
# Mot1-301 SUMO = SUMOylation pathway inhibition by Mot1-301 growth rescue; S. cerevisiae Mot1-301 growth rescue, ATP luminescence, 38.5C; percent above DMSO median, 100 means doubled; growth rescue, % at 18.8 µM; 320,000 compounds, 1% hits;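 active means every valid replicate shows activation above 250% relative to neutral control wells; inactive means the rest, any valid replicate at or below 250%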
# Numbers stand for hits; . = inactive; / = no result given. A selection: hits, their analogues and other compounds. The true share with any hit is near 3.9%.
SMILES,CDK5 inh,Casp6 inh,Glyco luc inh,ALR inh,NSD2 HMT inh,Mot1-301 SUMO
CCN(CC)S(=O)(=O)c1cccc(C(=O)N/N=C/c2ccc([N+](=O)[O-])o2)c1,.,.,51,.,.,.
Cc1ccc(Nc2nnc(SCc3cc(=O)n4cc(C)ccc4n3)s2)cc1,.,.,.,98.8,.,.
Cc1cc(N)ccc1NC(=O)c1ccccc1,.,/,.,98.3,.,.
O=C(NC1CC1)c1ccc(S(=O)(=O)NC2CCCCCC2)cc1,.,/,.,.,.,.
CCC(C)/C(C)=N/NC(=O)c1ccc(CSc2nc3ccccc3s2)cc1 (centres undefined),.,.,.,.,.,.
CNC[C@@H]1Oc2ccc(NC(=O)Nc3ccc(F)cc3)cc2CC(=O)N([C@H](C)CO)C[C@@H]1C,/,.,/,/,/,/
CC(C)C(=O)c1ccc(O)c(O)c1,.,.,.,99,.,.
CC(C)C(NC(=O)CCNC(=O)c1ccc(C(C)(C)C)cc1)c1nc2ccccc2[nH]1 (centres undefined),.,.,.,.,.,.
CC(C)NC(=O)N(C)C[C@@H]1Oc2ncc(C#CCc3ccccc3)cc2C(=O)N([C@@H](C)CO)C[C@@H]1C,/,.,/,/,/,/
COC(=O)c1cn(NC(=O)c2cc([N+](=O)[O-])ccc2F)c(=O)c2ccccc12,.,.,.,96,.,.
CCOC(=O)c1c(NC(=O)/C=C/C(=O)O)sc(C)c1-c1ccc(C(C)(C)C)cc1,.,42,.,97,69,.
O=C1CCCCN1CC(=O)N1CCCC(Nc2ccc(F)cc2)C1 (centres undefined),.,.,.,91,.,.
Cc1ccnn1CCC(=O)N1CCCC(Nc2ccc(C(C)C)cc2)C1 (centres undefined),/,.,.,/,.,/
Oc1ccc(NC(=S)Nc2ccc(F)cc2)cc1,.,.,.,98.5,.,.
COC(=O)C(C)Sc1nnc(Cc2cc(=O)[nH]c(=O)[nH]2)n1-c1cc(C)ccc1C (centres undefined),.,.,.,91,/,.
O=C(C[C@@H]1C=C[C@H](NC(=O)C2CCOCC2)[C@H](CO)O1)NCC1CCCCC1,/,.,/,/,/,/
Cc1noc(C)c1NC(=O)Nc1ccc2c(c1)C(=O)N([C@H](C)CO)C[C@H](C)[C@H](CN(C)Cc1ccc(Cl)c(Cl)c1)OCCCC[C@@H](C)O2,/,.,/,/,/,/
CN(C)CC#Cc1ccc([C@@H]2[C@H]3CN(CC4CC4)CCCCN3[C@H]2CO)cc1,/,.,/,/,/,/
COc1ccc2[nH]c3c(=S)nc[nH]c3c2c1,.,.,.,99,.,.
O=c1[nH]c(=O)c2nc3c4ccccc4c4ccccc4c3nc2[nH]1,.,.,95.9,.,.,.
CCc1nccn1CCC(=O)N1CCCC(Nc2ccc(F)cc2)C1 (centres undefined),.,.,.,99,.,.
Cc1noc(C)c1S(=O)(=O)Nc1ccc2c(c1)CC(=O)N([C@H](C)CO)C[C@@H](C)[C@@H](CN(C)C(=O)Nc1cccc3ccccc13)O2,/,.,/,/,/,/
Cc1ccccc1-c1cnc2c(c1)C(=O)N([C@H](C)CO)C[C@H](C)[C@@H](CN(C)C(=O)c1ccncc1)O2,/,.,/,/,/,/
CCS(=O)(=O)Nc1ccc2c(c1)C(=O)N(C)C[C@@H](OC)[C@H](C)CN(Cc1nccs1)[C@H](C)CO2,/,.,/,/,/,/
O=C(CCN1CCOCC1)c1ccccc1,.,.,.,.,.,.
SMILES,CDK5 inh,Casp6 inh,Glyco luc inh,ALR inh,NSD2 HMT inh,Mot1-301 SUMO
O=C(Nc1ccccc1C(=O)O)c1cccc(F)c1,.,/,.,/,.,.
CCOC(=O)CSC1=C(C#N)C(=O)NC2(CCCCC2)S1,.,/,.,98,.,.
Nc1c(N2CCN(c3ccccc3)CC2)c2ccccc2oc1=O,.,/,.,97.7,.,.
O=C(COc1ccc2cc(-c3ccccc3)c(=O)oc2c1)NCC1CCC(C(=O)O)CC1 (centres undefined),.,.,.,.,/,988
COc1cccc(N=NC2C(=O)N(C(N)=S)N=C2C)c1 (centres undefined),.,.,.,.,.,.
CN1CCN(C(=O)C[C@@H]2CC[C@H]3[C@H](COc4ccc(NC(=O)C5CCOCC5)cc4C(=O)N3C)O2)CC1,/,.,/,/,/,/
CCOC(=O)c1c(-c2ccc(Cl)cc2)csc1/N=C/C1C(=O)CC(C)(C)CC1=O,/,/,/,/,.,/
CCC(=O)Nc1ccc2c(c1)OC[C@@H](C)N(C(=O)NC(C)C)C[C@H](C)[C@H](OC)CN(C)C2=O,/,.,/,/,/,/
Cc1nnc(NS(=O)(=O)c2ccc(N=Nc3ccc(N)nc3N)cc2)s1,.,68.5,.,/,.,/
N#Cc1cc([N+](=O)[O-])ccc1N1CCN(c2ccccc2O)CC1,.,.,.,98,.,.
O=C1C(=Cc2cn(-c3ccccc3)nc2-c2ccc(OCc3ccccc3)cc2)SC(=S)N1CCS(=O)(=O)O,/,75.4,.,/,/,/
CCOC(=O)CN(C)C(=O)CCc1nnc(-c2ccsc2)o1,.,.,.,/,.,611
CSc1nc(N(C)CCO)c2sc3nc(-c4ccco4)c4c(c3c2n1)CCC4,.,/,.,98,/,.
COc1ccc(CN(C)C[C@H]2Oc3ccc(NC(=O)NC(C)C)cc3C(=O)N([C@H](C)CO)C[C@H]2C)cc1,/,.,/,/,/,/
Cc1ccc(-c2ccc([C@@H]3[C@@H](CO)N4C(=O)CN(C(=O)Nc5cccc(F)c5)C[C@H]34)cc2)cc1,/,.,/,/,/,/
CO[C@H]1CN(C)C(=O)c2ccc(NC(=O)C3CCCC3)cc2OC[C@@H](C)N(C(=O)CC2CC2)C[C@H]1C,/,.,/,/,/,/
O=C(Nc1ccc(Cl)c(Cl)c1)O/N=C/c1ccncc1,.,.,.,.,.,517
CC(=O)CC(=O)Nc1ccc(Nc2ccccc2)cc1,.,/,.,99.3,.,.
COc1cccc(S(=O)(=O)N[C@@H]2CC[C@@H](CC(=O)NC3Cc4ccccc4C3)O[C@H]2CO)c1,/,.,/,/,/,/
CCCS(=O)(=O)N1CCCC(C(=O)NCCN(CC)c2ccccc2)C1 (centres undefined),.,/,.,98.8,.,.
Cc1ccc2occ(/C=N/NC(=O)c3ccccc3Br)c(=O)c2c1,.,.,.,.,.,.
C[C@H]1CN([C@@H](C)CO)C(=O)c2cc(-c3ccccc3)cnc2O[C@@H]1CN(C)Cc1cccnc1,/,.,/,/,/,/
O=C(O)c1cc(N/N=C/C=C/c2ccccc2)ccc1Cl,.,.,.,99,.,.
COc1ccc(NC(=O)N(C)C[C@H]2Oc3ccc(NS(=O)(=O)c4ccc(F)cc4)cc3CC(=O)N([C@H](C)CO)C[C@@H]2C)cc1,/,.,/,/,/,/
Fc1ccc(CNc2nc(-c3ccco3)cc(C(F)(F)F)n2)cc1,.,/,/,.,.,.
SMILES,CDK5 inh,Casp6 inh,Glyco luc inh,ALR inh,NSD2 HMT inh,Mot1-301 SUMO
CC(C)Nc1c(N)c(=O)oc2ccccc12,.,/,.,91.9,/,.
O=C(NNC(=S)NC(=O)c1ccccc1)c1ccc(O)cc1,.,.,.,98.8,.,.
CC1CCN(c2ccc(C(F)(F)F)cc2N)CC1,.,.,.,97.9,.,.
Cc1nn(Cc2ccc(Cl)cc2)c(C)c1N,.,/,.,93.8,/,.
S=C(Nc1cccnc1)N1CCc2ccccc21,.,.,.,.,.,.
O=c1c(O[C@@H]2O[C@H](CO)C(O)C2O)c(-c2ccc(O)c(O)c2)oc2cc(O)cc(O)c12 (some centres undefined),.,/,.,99.6,/,.
Cc1cccn2cc(CNc3ccccc3)nc12,.,/,.,98.5,.,.
CCOc1ccc(NC(=O)CSc2ccccc2N)cc1,.,.,.,/,.,.
